Rows were chosen to be rich in hits. Some 1.5% of all compounds tested hit in one or more screens of this group.
BCLXL inh – blocks human Bcl-xL binding to Bim BH3 peptide; AID 2129; 0.7% of 320,000 active; inhibition, % at 10.9 µM; Q07817; GST-Bcl-xL / FITC-Bim BH3 peptide fluorescence polarization;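 active = inhibition above the mean of all tested compounds plus 3 SD, cutoff set per campaign, cut at about 30% in these data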;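 also: inhibitors lower millipolarization by displacing the labeled peptide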
MCL1 BIM primary – disrupts human MCL1 binding to BIM-BH3 peptide; 0.68% of 320,000 active; inhibition, % at 10.9 µM; AID 2057; Q07820; GST-MCL1 / FITC-Bim-BH3 fluorescence polarization;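 active = inhibition above the mean inhibition of all tested compounds plus 3 SD, set per campaign, cut at about 40% in these data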;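 also: higher means more loss of mP so more displacement of Bim peptide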
EBV gp42 inh – blocks Epstein-Barr virus glycoprotein 42 binding | Q1HVG2 | inhibition, % (tested at 21.74 µM) | 0.42% of 220,000 active | Fluorescence polarization binding assay, mP read-out; in the data active = inhibition above about 50%
MEX-5 binding – C. elegans MEX-5 TCR-2 RNA binding activity; Q9XUB2; MEX-5/FITC-TCR2 RNA binding, fluorescence polarization; hits give low values; activity score (negative = inhibition of binding), % at 10 µM; 0.38% of 300,000 active; AID 1832;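 active = inhibition past about -25% in most replicates, and total fluorescence under double the plate's negative control median, limit read from the data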
GLD-1 RNA inh – GLD-1-TGE RNA interaction inhibition (C. elegans). 0.44% of 320,000 active. Q17339. purified GLD-1 + fluorescein TGE RNA, fluorescence polarization. inhibition, % at 5.96 µM;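 active = percent inhibition above a per-plate cutoff, the plate mean of test compounds plus 3 SD, cut at about 30% in these data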
E coli Lon inh – E. coli protease La inhibition; P0A9M0; purified E. coli Lon protease, fluorescence polarization; inhibition, % at 7.94 µM; 0.42% of 360,000 active; in the data active = inhibition above about 13%, passing the limit was not always enough
Target sequence (P0A9M0 whole entry, looked up): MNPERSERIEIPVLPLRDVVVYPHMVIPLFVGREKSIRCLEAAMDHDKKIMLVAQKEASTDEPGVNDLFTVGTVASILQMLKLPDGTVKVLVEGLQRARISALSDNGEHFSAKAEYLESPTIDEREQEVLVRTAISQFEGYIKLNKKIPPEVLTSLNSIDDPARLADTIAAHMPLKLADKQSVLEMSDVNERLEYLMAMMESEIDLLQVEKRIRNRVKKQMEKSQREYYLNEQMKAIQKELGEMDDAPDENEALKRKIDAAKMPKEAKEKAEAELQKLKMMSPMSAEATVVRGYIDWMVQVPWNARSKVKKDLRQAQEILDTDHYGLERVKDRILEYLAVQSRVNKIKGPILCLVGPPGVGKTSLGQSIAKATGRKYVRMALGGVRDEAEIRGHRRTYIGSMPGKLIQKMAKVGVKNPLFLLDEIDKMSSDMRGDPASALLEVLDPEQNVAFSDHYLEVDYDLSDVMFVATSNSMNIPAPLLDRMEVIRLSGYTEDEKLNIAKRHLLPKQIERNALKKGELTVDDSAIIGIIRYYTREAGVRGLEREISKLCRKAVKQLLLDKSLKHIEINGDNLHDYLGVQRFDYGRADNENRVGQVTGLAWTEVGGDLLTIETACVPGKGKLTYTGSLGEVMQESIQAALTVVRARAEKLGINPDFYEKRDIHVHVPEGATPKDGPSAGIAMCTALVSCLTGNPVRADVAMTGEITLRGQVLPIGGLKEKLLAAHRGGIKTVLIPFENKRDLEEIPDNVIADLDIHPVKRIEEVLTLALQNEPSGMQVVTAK
Numbers stand for hits; . = inactive; ? = inconclusive; / = no result given.

SMILES	BCLXL inh	MCL1 BIM primary	EBV gp42 inh	MEX-5 binding	GLD-1 RNA inh	E coli Lon inh
Nc1cc2c(cc1[N+](=O)[O-])OCCO2	.	.	.	.	.	.
Cc1cc(C)c(C#N)c(SCC(=O)N2CCCCC2)n1	.	.	119	.	.	.
O=C1CN(C(=O)c2c(F)cccc2F)C(c2ccc(F)cc2)c2cc(Br)ccc2N1 (stereo not given)	.	.	/	.	.	.
Cc1ccc(-n2nc3c(=O)n(CC(=O)NCCCc4ccccc4)nc(C)c3c2C)cc1	.	.	/	.	.	.
Cc1ccc(C(c2sc3ncnn3c2O)N2CC(C)CC(C)C2)cc1 (stereo not given)	56	.	.	.	.	.
CCCSCCCNC(=O)CC1Oc2ccccc2NC1=O (stereo not given)	.	.	68	.	.	.
COc1ccc(C2CC(c3cccs3)=NN2c2ccc(C=O)cc2)cc1 (stereo not given)	.	.	.	-47.2	.	/
CC1(C)OC2CC3C4CC(F)C5=CC(=O)C=CC5(C)C4(F)C(O)CC3(C)C2(C(=O)CO)O1 (stereo not given)	56.9	52.9	/	.	.	.
Cc1nc(S/C(=C\c2ccc(-c3ccc(C(=O)O)c(Cl)c3)o2)C(=O)O)n[nH]1	/	/	.	-90.9	/	.
CCOC(=O)CC(=O)NC(CC(=O)OC)c1ccc(C(C)C)cc1 (stereo not given)	.	.	.	.	.	.
COc1ccc(-c2[nH]ncc2CN(C)CCc2c(C)n[nH]c2C)c(F)c1	.	.	.	.	.	.
O=C(CCN1C(=O)COc2ccccc21)NCc1ccco1	.	.	53	.	.	.
CCc1ccc(OCc2nnc(SCC(=O)NCc3ccco3)o2)cc1	54	.	.	.	.	.
COC(=O)c1cc(COC(=O)c2ccc3ccccc3n2)oc1C	.	.	.	.	.	.
CN(Cc1ccccc1)C(=O)COC(=O)C12CC3CC(CC(Br)(C3)C1)C2	/	/	/	/	.	.
COc1cc(/C=C(\C#N)c2ccccn2)cc(OC)c1O	.	.	.	.	.	.
CC(=O)N(Cc1ccccc1)c1ncc2c(n1)c(=O)c(C#N)c1ccccn12	34	45	.	.	.	.
CCN1CCN(C(=O)c2ccc3c(=O)n(Cc4ccccc4OC)c(=S)[nH]c3c2)CC1	.	.	.	-29	.	.
CC(=O)Nc1ccc(OCC(=O)NCc2ccccc2)cc1	.	.	.	.	.	.
Cc1cccc(CN2C(=O)N/C(=C/c3ccc(C)s3)C2=O)c1	.	.	.	-29	.	.
COC(=O)N/N=C/c1cn(CCOc2cccc(OC)c2)c2ccccc12	.	.	/	.	.	.
N#C/C(=C\c1ccccc1[N+](=O)[O-])C(=O)Nc1ccc(S(N)(=O)=O)cc1	33	.	.	.	.	.
CSc1c(C#N)c(N)nc2sc(C(=O)c3ccc(Cl)c(Cl)c3)c(N)c12	.	.	75.6	?	.	/
Cc1ccc(C(=O)NN2C(=O)/C(=C/c3cn(C)c4ccccc34)SC2=S)cc1	.	.	129.7	/	.	.
COc1ccc(-c2nc3n(c2C)Cc2ccccc2-3)cc1	46	41	.	.	.	.
SMILES	BCLXL inh	MCL1 BIM primary	EBV gp42 inh	MEX-5 binding	GLD-1 RNA inh	E coli Lon inh
O=C(NCC(c1ccco1)N1CCCC1)c1cccc(S(=O)(=O)N2CCCCC2)c1 (stereo not given)	/	/	/	/	/	.
N#Cc1c(C#N)c(O)c2ccccc2c1O	44.8	44.4	68.3	.	.	.
CC(=O)c1cc2c(O)c(O)ccc2o1	33.5	.	.	.	.	.
CCN(CC)c1ccc(/C=C/c2cccc[n+]2C)c(OC)c1	.	.	/	?	42	.
Cc1ccccc1N=Cc1c(O)n(-c2nccs2)c(=O)c2ccccc12	.	.	.	.	.	.
COc1ccccc1C(=O)NC(=O)COc1cc(Cl)ccc1Cl	.	.	/	.	.	.
CCOC(=O)C(NCc1ccccc1OC)(NC(=O)c1ccccc1)C(F)(F)F (stereo not given)	.	.	.	.	.	.
Cc1ccc2c(c1)-c1[nH]c(=S)ncc1CS2	.	.	.	.	.	.
O=C(Nc1nccs1)C(c1ccccc1)N1CCCC1 (stereo not given)	.	.	65	.	.	.
COCC(=O)N(C)C1(c2nnnn2CCOC(=O)Nc2ccc(Cl)cc2)CCCCC1	.	.	.	.	.	.
CCOC(=O)N1CCN(Cc2nc(N)nc(Nc3ccccc3C)n2)CC1	.	.	.	.	.	.
NC(=O)CN1C(=O)C(=O)N(Cc2ccc(Cl)cc2)C1=O	.	.	/	.	.	.
Cc1cccc(N=C2NC(=O)/C(=C3/C(=O)N(C)c4ccccc43)S2)c1C	50	.	.	.	.	.
O=C1CCc2cc(S(=O)(=O)Nc3cccc(Cl)c3)ccc2N1	/	/	/	/	/	.
CCCCC(=O)NNC(=S)NC(=O)CCC	.	.	.	.	.	.
CCN(CC)C(=O)COC(=O)c1cc(-c2ccco2)nc2ccccc12	/	/	52	.	/	.
CCOc1ccc(-c2c(C#N)c(N)nc3sc(C(=O)c4ccccc4)c(N)c23)cc1	.	.	70.2	?	.	.
C#CCOC(=O)CCCC(=O)Nc1ccccc1OC	.	.	.	.	.	.
Fc1ccccc1N1CCN(c2nc3ccccc3n3nnnc23)CC1	36	52	.	.	.	.
CC(NC(=O)Nc1ccc([N+](=O)[O-])cc1)C(c1cccs1)N1CCCC1 (stereo not given)	52	.	.	.	.	.
Clc1cccc(C2Nc3cccc4cccc(c34)N2)c1Cl	.	.	/	.	.	.
CC(C)(C)C(=O)[C@@H]1[C@@H]2C(=O)N(Cc3ccccc3)C(=O)[C@@H]2[C@H]2c3ccccc3C=CN12	/	/	.	/	/	/
COC(=O)C1C(O)C(C)C(O)C(C)(O)/C=C\C=C(/C)C(=O)Nc2c(C)c(OC(C)=O)c3c(c2O)C(=O)C(C)=C2OCOC(=C23)/C(C)=C/C(C)(O)C(O)C(C)C1O (stereo not given)	49.9	.	.	.	.	.
COc1ccc(/C=N/n2cnnc2)cc1Oc1nc(Cl)ncc1F	.	.	.	.	.	.
O=C(c1ccc([N+](=O)[O-])cc1)N1CCSC1c1ccc(Cl)cc1 (stereo not given)	.	.	.	.	.	.
SMILES	BCLXL inh	MCL1 BIM primary	EBV gp42 inh	MEX-5 binding	GLD-1 RNA inh	E coli Lon inh
CCNC(=O)/C(C#N)=C/c1c(N(Cc2ccccc2)Cc2ccccc2)nc2ccccn2c1=O	.	.	.	.	.	.
Oc1c(Br)cc(Br)cc1/C=N/n1c(-c2ccccc2)n[nH]c1=S	.	.	/	.	.	.
CCN(CC)c1ccc(/C=C(\C#N)C(=O)NCc2ccccc2)cc1	.	.	.	.	.	.
Cc1ccc(-c2ccc3nnc(SCC(N)=O)n3n2)cc1	.	.	.	.	.	.
CC1(C)CC(=O)C=C(NNC(=O)c2ccccc2O)C1	.	.	.	.	52.7	.
Cc1cccc2cc3c(N)c(C#N)sc3nc12	35	.	.	.	.	.
COCCn1c(C)cc(/C=C2/NC(=O)N(c3cccc(Cl)c3)C2=O)c1C	.	.	.	.	.	.
COc1ccc2c(c1)CCc1cn[nH]c1-2	.	.	/	.	.	.
CCN(CC(=O)Nc1ccc(C(=O)OC)cc1)C1CCCCC1	.	.	/	.	.	.

Screening results (PubChem)
